Screening data deposited in PubChem by several laboratories.
Most compounds without a hit are left out; they make up all but 2.1% or so of the library.
Mot1-301 SUMO – yeast Mot1-301 growth rescue at high temperature, primary screen, SUMOylation pathway inhibitor project, S. cerevisiae, ATP luminescence, 38.5C; S. cerevisiae Mot1-301 growth rescue; percent above DMSO median, 100 means doubled; growth rescue, % at 18.8 µM; 1% of 320,000 active; AID 2716, 2010;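 active = every valid replicate shows activation above 250% relative to neutral control wells; inactive = the rest, any valid replicate at or below 250%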
HDAC3 inhib – HDAC3 deacetylase inhibitors, primary screen, biochemical, fluorescence, cell-free homogeneous. Histone deacetylase 3 (Homo sapiens), O15379. recombinant HDAC3, fluorogenic peptide/trypsin coupled. inhibition, % at 8.3 µM. 0.15% of 320,000 active; in the data active = inhibition above about 26%, passing the limit was not always enough; inconclusive = no clear call, values can overlap the other calls
Target sequence (O15379 whole entry, looked up): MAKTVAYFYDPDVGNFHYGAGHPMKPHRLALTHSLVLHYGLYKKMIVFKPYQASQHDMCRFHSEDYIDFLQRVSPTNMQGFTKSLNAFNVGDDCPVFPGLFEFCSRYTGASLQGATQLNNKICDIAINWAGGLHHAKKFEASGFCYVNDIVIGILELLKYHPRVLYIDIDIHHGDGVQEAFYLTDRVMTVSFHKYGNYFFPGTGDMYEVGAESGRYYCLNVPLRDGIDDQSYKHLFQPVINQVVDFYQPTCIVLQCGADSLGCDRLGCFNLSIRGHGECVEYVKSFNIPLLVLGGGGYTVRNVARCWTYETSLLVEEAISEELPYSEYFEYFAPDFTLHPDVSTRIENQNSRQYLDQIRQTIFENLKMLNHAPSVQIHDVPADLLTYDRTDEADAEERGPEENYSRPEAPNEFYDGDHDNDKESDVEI
IDE inh – human IDE inhibitors in live cells, primary screen, fluorescence polarization, HEK cells, FAbetaB substrate; 0.41% of 320,000 active; FAbetaB cleavage; inhibition, % at 5.59 µM; AID 434962, 2010;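 active = percent inhibition above the average of all tested compounds plus 3 SD, set per screening campaign, cut at about 16% in these data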;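 note: IDE supplied by intact live HEK cells; FP after avidin binding of uncleaved biotin substrate so inhibition keeps polarization high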
IDE cell activ – human IDE activators in live cells, primary screen, fluorescence polarization, HEK cells, FAbeta-B substrate; Insulin-degrading enzyme (Homo sapiens), P14735; FAbeta-B cleavage; 0% vehicle, 100% cell-free pure enzyme wells; activation, % at 5.96 µM; 0.073% of 340,000 active; AID 493087, 2011;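 active = activation above the mean of all tested compounds plus 3 SD, set per screening campaign, cut at about 17% in these data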
LANA-H2B inh – blockers of LANA interaction with H2A/H2B – biochemical, FP readout, HTS, primary screen; Protein LANA1 (Human herpesvirus 8 type P (isolate GK18)), Q9QR71; cell-free LANA-H2A/H2B peptide, fluorescence polarization; inhibition, % (no concentration beside the values); 0.6% of 320,000 active; in the data active = inhibition mostly above about 10%, no sharp cut-off; inactive = mostly below about 6.7%
Of the large screens only hits and unclear results are named; the others gave an inactive call; ! = a repeat was not active.

CCOc1ccccc1NC(=O)C1COc2ccccc2O1 (stereo not given)	none (no result: IDE inh)
Cc1nn(-c2ccccc2)c(Cl)c1C(=O)NCC1CCCO1 (stereo not given)	LANA-H2B inh 23.7
Cc1cc(NC(=O)c2cncc(Br)c2)ccc1NC(=O)c1cc2ccccc2o1	IDE cell activ 18
C=CCC[C@@H](Cc1ccc(F)cc1)C(=O)OC[C@@H](Cc1c[nH]c2ccccc12)NC(=O)[C@H](CC=C)CC(=O)N(CCO)Cc1ccccc1	HDAC3 inhib 51
Cc1c(CC(=O)O)c(=O)oc2cc(OCc3ccc(Cl)cc3)ccc12	LANA-H2B inh 44
Cc1[nH]n(C2=NCCS2)c(=O)c1N=Nc1ccccc1	HDAC3 inhib 60
O=C(CSC1=NS(=O)(=O)c2ccccc21)Nc1ccccc1	none
Cc1ccc(C(=O)OCC(=O)c2c[nH]c3ccccc23)cc1NC(=O)c1ccco1	LANA-H2B inh active
CCCNC(=O)c1ccc(N2CC3CC(C2)c2cccc(=O)n2C3)c(NC(=O)Nc2ccc(CC)cc2)c1 (stereo not given)	none
CCN(CC)CCN(C(=O)c1ccc(S(=O)(=O)N(C)C2CCCCC2)cc1)c1nc2ccc(OC)cc2s1	LANA-H2B inh 108
O=C(COC(=O)C1=COCCO1)Nc1ccc(F)c(F)c1	Mot1-301 SUMO 609
COC(=O)c1sc(S(=O)(=O)N2CCN(c3ccccc3F)CC2)c(C(=O)OC)c1C	none
Cc1ccc(Nc2cc(Cl)nc(N)n2)c([N+](=O)[O-])c1	none (no result: Mot1-301 SUMO, HDAC3 inhib, IDE inh, LANA-H2B inh)
COc1ccc(-c2nnc(SCC(=O)N3CCCC3)o2)cc1	none
O=C(O)Cn1cc(CN2CCOCC2)c2ccccc21	none
CC(C)N(Cc1nccn1C)C(=O)CC1C(=O)NCCN1Cc1ccccc1C(F)(F)F (stereo not given)	LANA-H2B inh 13
COCCNS(=O)(=O)c1cc(C(=O)O)ccc1OC	none
CCOC(=O)C1=C(C)NC(=O)NC1C1CC=CCC1 (stereo not given)	none (no result: HDAC3 inhib)
Cc1ccccc1NC(=O)CC1SC(=O)N(c2ccccc2)C1=O (stereo not given)	none
CCOC(=O)c1ncn2c1CN(C)C(=O)c1cc(F)ccc1-2	LANA-H2B inh 29!
COc1ccc(N2C(=O)CSC2c2ccccc2)cc1 (stereo not given)	none
COc1cc(SC)ccc1C(=O)N1CCN(c2ccccc2OC)CC1	none
C=CC[C@H](CC(=O)N(CCO)Cc1ccccc1)C(=O)NC[C@H](OC(=O)[C@@H](CC=C)CC(=O)OC(C)(C)C)c1ccccc1	HDAC3 inhib 31
O=C(NC1CCCCC1)N1CCN(S(=O)(=O)c2ccc(F)cc2)CC1	LANA-H2B inh 17
COc1ccc(N2CCN(S(=O)(=O)c3cnc[nH]3)CC2)cc1	LANA-H2B inh 33
CCN(CC)c1ccc(C2=NNC(=O)CC2C)cc1[N+](=O)[O-] (stereo not given)	LANA-H2B inh 20
O=C(NCc1ccccc1)C(c1ccccc1F)N(C(=O)c1csnn1)C1CCCC1 (stereo not given)	none
NC(=O)C(c1ccccc1)c1ccc(C(=O)c2ccccc2)cc1 (stereo not given)	none
c1ccc(NC2=Nc3cccc4cccc2c34)cc1	none
CC1(C)C(c2cccs2)=[N+]([O-])C2(CCCCC/C2=N\O)N1O (stereo not given)	LANA-H2B inh 13
CCCn1c(=N)c(C#N)cc2c(=O)n3ccccc3nc21	LANA-H2B inh 13
CC1(C)CC2(CCO1)OC(=O)CC2C(=O)Nc1c(Cl)cccc1Cl (stereo not given)	none
CN1CCC(N(C)C(=O)c2cc(-c3ccc(F)cc3)nc3ccccc23)CC1	none
CC(=O)c1ccccc1NC(=O)c1ccc(N2CCCC2=O)cc1	none
COc1cccc(NC(=O)C2CC(=O)OC23CCOC(C)(C)C3)c1 (stereo not given)	LANA-H2B inh 13
Cn1c(=N)c(S(=O)(=O)c2ccccc2)cc2c(=O)n3ccccc3nc21	Mot1-301 SUMO 311
CC(C)CNC(=O)c1ccc2c(c1)C(=O)N(Cc1ccco1)C2=O	none
CC(=O)c1ccc(S(=O)(=O)N(C)CCCC(=O)N(C)Cc2c(F)cccc2Cl)cc1	LANA-H2B inh 58
O=C(O)c1ccccc1NS(=O)(=O)c1cccc(C(F)(F)F)c1	none
CCN(CC(O)Cn1c2ccccc2c2ccccc21)S(=O)(=O)c1ccc(F)cc1 (stereo not given)	HDAC3 inhib 30
CC(C)CC(=O)Nc1cc2c3c(c1)C(C)C(=O)N3CCC2 (stereo not given)	none
O=[N+]([O-])c1cccc(/C=N/Nc2nccnc2Cl)c1	LANA-H2B inh 54
CN(C)c1ncnc2c1ncn2C1OC(CO)C(O)C1O (stereo not given)	Mot1-301 SUMO 277
O=C(NNS(=O)(=O)c1ccc(Br)cc1)c1cccs1	LANA-H2B inh 17
CC(C)(C)c1ccc(C(=O)c2c[nH]c(C(=O)NCCCn3ccnc3)c2)cc1	Mot1-301 SUMO 324
Cc1cccc(NCCC(=O)c2ccc(Br)cc2)c1	none
C/C(=N\OCC(=O)OCC(=O)N(C)c1ccccc1)c1ccc2c(c1)OCO2	none
Cc1cc2nc3c(=O)n(CCc4ccccc4)c(=O)[nH]c3nc2cc1N	none
COc1ccc(NS(=O)(=O)c2cccc(C(=O)NNC(=O)CN3C(=O)NC(C)(C)C3=O)c2)cc1	none
Cc1ccc(C2CC(c3cccs3)=NN2C(=O)CSc2nc(=O)n3cc(C)ccc3n2)cc1 (stereo not given)	none (no result: HDAC3 inhib, LANA-H2B inh)
COc1ccc(NC(=O)CN(C)C(=O)c2ccccc2SCC(=O)N2CCCC2)cc1	LANA-H2B inh 19
CCN(CC)S(=O)(=O)c1ccc(N2CCOCC2)c(NC(=O)COc2ccc(OC)cc2)c1	LANA-H2B inh active
CCn1cc(C(=O)NCCc2ccccc2)c(=O)c2cc(F)c(N3CCN(C)CC3)cc21	none
C=CC(C)(C)O[C@@H]1O[C@H](CO)[C@@H](O)[C@H](O)[C@H]1O	none
O=C(Nc1cccc(Cl)c1)C1=CC=CN2CCS(=O)(=O)N=C12	none
CCOC(=O)CC1C(=O)NCCN1c1nc2ccc(C)cn2c(=O)c1/C=C1\SC(=S)N(C(C)CC)C1=O (stereo not given)	IDE inh 43 (no result: IDE cell activ)
CCOC(=O)C1=C(C)NC(C)=C(C(=O)OCC)C1C(=O)OCC(N)=O	none
CC[C@]12c3[nH]c4ccccc4c3CCN1C(=O)C(CC(=O)NCC13CC4CC(CC(C4)C1)C3)C[C@@H]2C(=O)N1CCN(C(=O)C2CC2)CC1 (stereo not given in full)	LANA-H2B inh active
